Screens (PubChem BioAssay)
Many of the other results were omitted from the sample, so hits are more common in it than they were.
CBX7 inh: blocks human CBX7 binding to H3K27me3 peptide. O95931. AlphaScreen His6-CBX7 / biotin-H3K27me3 peptide binding; stronger effect = lower value. normalised signal (fraction of DMSO) (test concentration not listed). 1.1% of 66,000 active; in the data active means normalised signal below about 0.5
Target sequence (O95931 whole entry, looked up): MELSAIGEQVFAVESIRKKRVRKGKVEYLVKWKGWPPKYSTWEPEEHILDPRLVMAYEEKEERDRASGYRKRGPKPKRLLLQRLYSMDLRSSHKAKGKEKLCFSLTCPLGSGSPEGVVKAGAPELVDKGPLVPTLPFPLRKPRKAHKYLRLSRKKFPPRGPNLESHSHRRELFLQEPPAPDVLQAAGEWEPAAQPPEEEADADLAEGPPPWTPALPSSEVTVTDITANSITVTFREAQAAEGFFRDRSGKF
* hit, by the source's call.

SMILES	CBX7 inh
CCCCCC(C)C(C)c1cc(OC)c2c(c1)OC(C)(C)C1=C2CN(CC(N)=O)CC1 (stereo unspecified)	0.38*
CCC(=O)N1CC(=O)Nc2ccc(Br)cc2C1c1ccc(F)cc1 (stereo unspecified)	1
COc1ccc(C2SCC(=O)Nc3c2c(-c2ccccc2)nn3-c2ccccc2)cc1OC (stereo unspecified)	0.79
Cc1ccc(NC(=O)CN2C(=O)C(C)N=C(c3ccccc3F)c3cc(Cl)ccc32)cc1C (stereo unspecified)	0.97
Cc1cc(OCCCn2cc(C(=O)c3ccccc3)c3ccccc32)ccc1Cl	1
O=C(c1ccccc1)c1cc(Br)ccc1NC(=O)c1c(F)cccc1F	1.1
CCOC(=O)C1(c2ccccc2)CCN(CC(=O)Nc2cccc(Cl)c2)CC1	0.35*
CNc1ccc(C)cc1C(=O)c1cccc(Br)c1	0.42*
COc1ccccc1NC(=O)CN1C(=O)C(C)N=C(c2ccccc2)c2ccccc21 (stereo unspecified)	0.99
COc1ccc(NC(=O)CN2C(=O)CN=C(c3ccccc3)c3cc(Cl)ccc32)c(OC)c1	0.9
CCOC(=O)C1(c2ccccc2)CCN(CC(=O)Nc2ccc(F)cc2)CC1	1.1
CCOC(=O)C1(c2ccccc2)CCN(CC(=O)Nc2cc(Cl)ccc2OC)CC1	1
COc1ccc2[nH]c(C)c(CCNCc3cccc4ccccc34)c2c1	0.59
CNc1ccc(Br)cc1C(=O)c1ccccc1Cl	1.1
O=c1c2ccccc2nc(/C=C\c2ccccc2F)n1-c1ccc(Cl)cc1	1
CC(C)c1ccc(OCC(=O)Nc2ccc(Cl)cc2C(=O)c2ccccc2)cc1	0.95
COc1ccc(NC(=O)CN2C(=O)C(C)N=C(c3ccccc3)c3ccccc32)c(OC)c1 (stereo unspecified)	0.97
CC1N=C(c2ccccc2)c2cc(Cl)ccc2N(CC(=O)Nc2ccc(N(C)C)cc2)C1=O (stereo unspecified)	0.52
COc1ccc(OC)c(C2=NCC(=O)Nc3c2oc2ccc(Br)cc32)c1	0.76
O=C(CN1CC(c2ccccc2)CC1=O)Nc1ccc(F)cc1F (stereo unspecified)	1
C=CCN(C(=O)CN1C(=O)C(C)N=C(c2ccccc2)c2cc(Cl)ccc21)c1ccccc1 (stereo unspecified)	0.92
COc1ccc2[nH]c(C)c(CCNCc3ccc(C#N)cc3)c2c1	0.26*
C#CCN1CCC2=C(C1)c1c(O)cc(C(C)C(C)CCCCC)cc1OC2(C)C (stereo unspecified)	0.65
CC1N=C(c2ccccc2F)c2cc(Cl)ccc2N(CC(=O)Nc2ccc(N(C)C)cc2)C1=O (stereo unspecified)	0.27*
COc1ccc2[nH]c(C)c(CCNCC(C)(C)C)c2c1	1.1
